L929 necroptosis: blocks zVAD induced death of L929 cells | L929 zVAD necroptosis rescue, ATP luminescence, 24 h; with zVAD 60 µM | viability rescue, % at 10 µM | 220,000 tested, 0.38% active;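 active = activation, scaled between plate controls, above about 75%, limit read from the data; inactive = activation under that limit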
TNF necrop inh: TNF-alpha cell death inhibition in Jurkat FADD-/- cells; Jurkat FADD-/- TNF necroptosis rescue, ATP luminescence, 24 h; 0 = TNF only, 100 = no-TNF cells; activation (protection from cell death), % at 10 µM; 220,000 tested, 0.068% active;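 active = activation, meaning protection from cell death, of at least 50% relative to plate controls; inactive = activation below 50%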;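 also: necroptosis triggered by 40 ng/mL TNF-alpha added together with compound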
Mcl1 Noxa PPI: disrupts binding of human Mcl-1 to Noxa peptide | 220,000 tested, 1.5% active | Q07820 | inhibition, % at 21.7 µM | TR-FRET Mcl-1/Noxa peptide binding, 2 h;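 active = compounds that cut the protein-peptide binding signal by more than 50% relative to plate controls in a single-dose test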;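 also: His-tagged Mcl-1 with rhodamine Noxa BH3 peptide and terbium anti-His antibody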
Target sequence (Q07820 whole entry, looked up): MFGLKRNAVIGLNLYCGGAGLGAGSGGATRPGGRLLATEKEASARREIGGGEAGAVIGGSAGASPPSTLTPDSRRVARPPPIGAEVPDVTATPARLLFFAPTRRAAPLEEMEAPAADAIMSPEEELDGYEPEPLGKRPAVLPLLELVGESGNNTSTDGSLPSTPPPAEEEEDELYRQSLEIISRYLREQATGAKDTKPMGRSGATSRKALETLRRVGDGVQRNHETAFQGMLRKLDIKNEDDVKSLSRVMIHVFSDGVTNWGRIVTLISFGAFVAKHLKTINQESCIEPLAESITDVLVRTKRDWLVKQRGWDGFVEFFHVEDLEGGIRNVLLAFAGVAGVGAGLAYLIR
MCL1-BIM inh: disrupts human MCL1 binding to BIM-BH3 peptide; Q07820; GST-MCL1 / FITC-Bim-BH3 fluorescence polarization; inhibition, % at 10.9 µM; 320,000 tested, 0.68% active;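 active = inhibition above the mean inhibition of all tested compounds plus 3 SD, set per campaign, cut at about 40% in these data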;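 also: higher means more loss of mP so more displacement of Bim peptide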
Bim-Mcl-1: disrupts Bim peptide binding to human Mcl-1; inhibition, % at 10 µM; Q07820; AID 1009; Bead-based flow cytometry, Bim peptide-Mcl-1 binding; 190,000 tested, 0.1% active; in the data active = inhibition above about 40%
Mcl1-Bid inh: disrupts binding of human Mcl-1 to Bid peptide; Q07820; TR-FRET Mcl-1/Bid-Dy647 peptide binding, 1536-well; inhibition, % at 21.7 µM; 220,000 tested, 0.97% active;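 active = compounds that cut the binding signal by more than half at the single screening dose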;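 also: His-tagged Mcl-1 with europium anti-His antibody binding Bid BH3 peptide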
zVAD necrop conf: confirmed blocker of zVAD induced death in L929 cells; shares compounds with L929 necroptosis; L929 zVAD-induced necroptosis rescue, ATP luminescence, 24 h; activation (protection from necroptosis), % at 10 µM; 760 tested, 16% active;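 active = mean protection from necroptosis of at least 50% over duplicate tests; inactive = mean protection below 50%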
Hits are given with their value; - = inactive; . = no result given. Rows were chosen to be rich in hits. Some 2.4% of all compounds tested hit in one or more screens of this group.

SMILES | L929 necroptosis | TNF necrop inh | Mcl1 Noxa PPI | MCL1-BIM inh | Bim-Mcl-1 | Mcl1-Bid inh | others
Cc1cccc(-n2c(-c3cccs3)nc3ccccc3c2=O)c1 | - | - | - | - | - | 58
Cc1ccc(S(=O)(=O)N2CN3CCN(C3)C2)cc1 | - | - | - | - | - | 79
COc1ccc(OCC(=O)N2CCN(C(C)C)CC2)cc1 | - | - | - | - | - | 53
FC(F)(F)c1ccccc1CNCCc1c[nH]c2ccccc12 | . | . | . | - | . | .
Cc1ccc2c(c1)C1CN(C)CCC1N2C(=O)Nc1cccc(Cl)c1 (centres undefined) | - | - | 99 | - | - | -
FCCN(CCF)c1cccc(Cl)c1 | - | - | - | - | . | -
N=C1c2ccccc2CN1c1ncccn1 | - | - | - | - | - | -
O=c1[nH]c(=S)[nH]c(O)c1N=Nc1ccc(S(=O)(=O)N2CCc3ccccc32)cc1 | - | - | 56 | - | - | -
O=C1NC(=S)NC(=O)C1=Cc1cccn1-c1ccc(O)cc1 | - | - | 76 | . | - | -
COc1cc2c(C(=O)N3CCN(C)CC3)c(C)n(C)c2cc1Br | - | - | - | 42.0 | - | -
CCCc1nnc(NC(=O)CCC(=O)N2CCC3(CC2)OCCO3)s1 | - | - | - | 43.7 | . | -
COC(=O)CC(=O)c1ccc2c(c1)OCO2 | . | . | . | - | . | .
CN1CN(c2cccc([N+](=O)[O-])c2)CN=C1N[N+](=O)[O-] | - | - | - | - | - | -
CCC12CN3CCN(CC(C3)/C1=N/NC(=O)c1ccncc1)C2 | - | - | - | - | - | -
CN1CCC(N(C)c2nc(-c3ccccc3)nc3ccccc23)CC1 | - | - | 51.8 | - | - | -
COc1cc(/C=C/[N+](=O)[O-])ccc1O | - | - | 51 | - | - | -
O=C1CN=C(c2ccccc2)c2c(sc3c2CCCC3)N1 | . | . | . | - | . | .
C=C(C=O)CC1CC(O)[C@]2(C)OC3CC4OC5C[C@]6(C)O[C@]7(C)CCC8OC9C[C@]%10(C)OC%11C(C)=CC(=O)OC%11CC%10OC9C[C@@H](C)C8OC7CC6O[C@]5(C)CC5OC5C4OC3CC2O1 (some centres undefined) | - | - | - | - | - | 77.6
CN1C(=O)/C(=C/c2cccn2-c2ccc3ccccc3c2)C(=O)NC1=S | - | - | - | - | - | -
CCOc1cc2c(cc1OCC)-n1cccc1C(c1cccc(F)c1)NC2 (centres undefined) | . | . | . | - | . | .
Cc1ccc(S(=O)(=O)N2CC2(C)CCl)cc1 (centres undefined) | - | - | - | - | . | -
CN(C)C(Cc1ccc(Cl)cc1)C(=O)c1ccccc1 (centres undefined) | - | - | - | - | - | -
COc1ccccc1N1CCN(Cc2cnc(-c3ccccc3)[nH]2)CC1 | - | - | - | - | . | -
O=C(O)CCn1cc(C=C2C(=O)NC(=S)NC2=O)c(-c2cc3ccccc3oc2=O)n1 | - | - | 81 | . | - | -
CC(C)N1CCN(c2ccc(O)cc2)CC1 | - | - | 54 | - | - | -
SMILES | L929 necroptosis | TNF necrop inh | Mcl1 Noxa PPI | MCL1-BIM inh | Bim-Mcl-1 | Mcl1-Bid inh | others
O=C(Nc1ccc(Cl)cc1)Nc1nccs1 | 86 | - | - | - | - | - | zVAD necrop conf=-
COc1ccc(OCC(=O)N2CCN(Cc3ccc(SC)cc3)CC2)cc1 | - | - | - | - | - | -
CC(C)[N+](C)(CCC(C(N)=O)(c1ccccc1)c1ccccc1)C(C)C | . | . | - | - | - | -
COc1ccc(/C=C2/C(=O)NC(=O)N(c3ccccc3)C2=O)cc1CN1C(=O)c2ccccc2C1=O | - | - | - | - | . | -
CN(C)C(Cc1ccccc1)C(=O)c1cccs1 (centres undefined) | - | - | - | . | 48 | -
C=C(CO)CC1CC(O)[C@]2(C)OC3CC4OC5C[C@]6(C)O[C@]7(C)CCC8OC9C[C@]%10(C)OC%11C(C)=CC(=O)OC%11CC%10OC9C[C@@H](C)C8OC7CC6O[C@]5(C)C/C=C\C4OC3CC2O1 (some centres undefined) | - | - | - | - | - | -
COc1ccccc1-n1c(O)c(/C=N/NC(=S)Nc2ccccc2)c(=O)[nH]c1=S | - | - | - | - | . | -
Cc1cc(N2CCN(C)CC2)nc2ccccc12 | . | . | . | - | . | .
CC(=O)OC[C@]12CCC(C)=C[C@H]1O[C@@H]1[C@H](O)[C@@H](OC(C)=O)[C@@]2(C)[C@]12CO2 | 95 | - | - | - | . | - | zVAD necrop conf=82
COC(=O)C1=C(c2ccc(OC)c(OC)c2)C[C@@H]2CC[C@H]1N2C(=O)N1CCOCC1 | . | . | . | - | . | .
O=C(/C=C/c1ccccc1)c1c(O)n(CCc2ccccc2)c(=O)[nH]c1=O | 83 | - | - | - | - | - | zVAD necrop conf=-
COc1ccc(CN2C(=O)NC(=O)/C(=C/c3ccc([N+](=O)[O-])s3)C2=O)cc1 | - | - | 65.0 | - | . | -
Cc1ccccc1NC(=O)c1cc(-c2ccccc2)n(CCCN2CCOCC2)c1C | - | - | - | - | . | 63
O=C1NC(=O)N(c2ccccc2)C(=O)/C1=C\c1ccc2c3c(cccc13)CC2 | - | - | 81 | - | - | -
COc1ccc(CNCCc2ccccc2F)c(OC)c1C | . | . | . | - | . | .
O=c1c2ccccc2nc(-c2ccco2)n1-c1ccccn1 | - | - | - | - | - | -
COC(=O)C1=Nc2ccccc2/C1=C\c1c(O)n(-c2ccc(Br)cc2)c(=O)[nH]c1=O | - | - | 77 | - | - | -
COC(=O)C1=C(c2ccc(OC)c(OC)c2)C[C@@H]2CC[C@H]1N2C(=O)NCCc1ccccc1 | . | . | . | - | . | .
COC(=O)C1=C(c2cccc(C#N)c2)C[C@@H]2CC[C@H]1N2C(=O)NC1CC1 | . | . | . | - | . | .
Cc1ccc(N2C(=O)/C(=C/c3ccc(CN(CCC#N)S(C)(=O)=O)o3)C(=O)NC2=S)cc1 | - | - | 69 | - | - | -
COc1ccc2[nH]c(C)c(CCNCc3cccnc3)c2c1 | . | . | . | 41 | . | .
O=c1c2ccccc2nc(-c2ccco2)n1-c1cccnc1 | - | - | 97 | - | - | -
O=CNc1ccc(OP(=O)(Oc2ccccc2)Oc2ccccc2)cc1 | . | . | . | - | . | .
O=C(O)CCn1cc(C=C2C(=O)NC(=S)NC2=O)c(-c2ccccc2)n1 | - | - | 62 | - | - | -
CCN1C(=O)C(=C/C=C/c2ccco2)C(=O)N(CC)C1=S | - | - | 73 | - | - | -
COc1ccc(Cn2c(N)c(C(=O)NCc3ccco3)c3nc4ccccc4nc32)cc1 | - | - | 71.3 | - | - | -
COc1ccc(CNCCc2ccc3c(c2)OCO3)cc1Br | . | . | . | - | . | .
CCn1ccnc1CN1CCCC(C(=O)c2ccc(SC)cc2)C1 (centres undefined) | - | - | - | - | - | -
COc1ccc(N2C(=O)/C(=C/C=C/c3ccccc3[N+](=O)[O-])C(=O)NC2=S)cc1 | - | - | 88.6 | . | - | 82.6

High-throughput results (PubChem)
